“And” between values parts separate entries of the source, which are not always exact repeats. Equal entries are not always repeated. Unmarked numbers belong to inactive results. The source made the active and inactive calls. The rule behind the calls is not given here.
Experiment: AlphaScreen signal interference by SUMOylation inhibitors, SAR follow-up, artefact control for SUMOylation inhibitor project, biochemical (AID 488777)
Conditions: purified counter-screen enzymes, TR-FRET, 60 min
For `COC(=O)[C@@H]1C2CCC([C@@H](Cc3ccccc3)Nc3ccccc3)(O2)[C@@H]1C(=O)OC` (stereo partly drawn), the IC50 was over 100 µM. For `COC(=O)C=C(NC(CO)(CO)CO)C(=O)OC`, the IC50 was over 100 µM. In the case of `c1ccc(CC(Nc2ccccc2)c2ccco2)cc1` (stereo not drawn), the IC50 is reported as over 100 µM. For `CCCC1=NN(c2ccc(C(=O)O)cc2)C(=O)/C1=C/c1ccc(OCc2ccccc2)cc1`, the IC50 was 16.4 µM (active). `CCCCn1c(NC(=O)C2CCCCC2)c(C#N)c2nc3ccccc3nc21` showed an IC50 of over 100 µM. Work on `C=CCn1c(NC(=O)c2ccccc2Cl)c(C#N)c2nc3ccccc3nc21` yielded an IC50 of over 100 µM. `CCCCn1c(NC(=O)c2ccc(OC)cc2)c(S(=O)(=O)c2ccc(C)cc2)c2nc3ccccc3nc21` gave an IC50 of over 100 µM. Molecule `CCCC1=NN(c2ccccc2)C(=O)/C1=C/c1ccc(OCc2ccc(C(=O)OC)cc2)cc1` has an IC50 of over 100 µM. For `CCCCn1c(N)c(S(=O)(=O)c2ccc(C)cc2)c2nc3ccccc3nc21`, the IC50 was over 100 µM. In the case of `CCCCn1c(NC(=O)c2ccccc2Cl)c(S(=O)(=O)c2ccccc2)c2nc3ccccc3nc21`, the IC50 is reported as over 100 µM. In the case of `COC(=O)C1=C(C(=O)O)C2C=CC1([C@@H](Cc1ccccc1)Nc1ccccc1)O2` (stereo partly drawn), the IC50 is reported as over 100 µM. With `CCCCn1c(NC(=O)c2ccc(Cl)cc2)c(C#N)c2nc3ccccc3nc21` the IC50 was 54.4 µM (active). In the case of `CCCCn1c(NC(=O)c2ccccc2)c(C#N)c2nc3ccccc3nc21`, the IC50 is reported as 65.2 µM (active) and 91.7 µM (active). `CCCCn1c(NC(=O)c2ccc(F)cc2)c(S(=O)(=O)c2ccc(C)cc2)c2nc3ccccc3nc21` showed an IC50 of over 100 µM. With `CCCCn1c(NC(=O)c2ccccc2Cl)c(C#N)c2nc3ccccc3nc21` the IC50 was over 100 µM. Work on `COC(=O)C1=C(C(=O)OC)C2([C@H](Cc3ccc(C)cc3)Nc3ccccc3)C=CC1O2` (stereo partly drawn) yielded an IC50 of over 100 µM. In the case of `CCC[C@H](Nc1ccccc1)C12C=CC(O1)C(C(=O)OC)=C2C(=O)OC` (stereo partly drawn), the IC50 is reported as over 100 µM. `COC(=O)C1=C(C(=O)OC)C2(C(Cc3ccc(F)cc3)Nc3ccccc3)C=CC1O2` (stereo not drawn) gave an IC50 of over 100 µM. In the case of `COC(=O)C1=C(C(=O)OC)C2([C@@H](Cc3ccc(OC)cc3)Nc3ccccc3)C=CC1O2` (stereo partly drawn), the IC50 is reported as over 100 µM. For `CCCCn1c(NC(=O)c2ccc(F)cc2)c(C#N)c2nc3ccccc3nc21`, the IC50 was 65.3 µM (active). With `CCCCn1c(NC(=O)c2ccccc2)c(S(=O)(=O)c2ccc(C)cc2)c2nc3ccccc3nc21` the IC50 was over 100 µM. In the case of `CCCC1=NN(c2ccc(C(=O)O)cc2)C(=O)/C1=C/c1ccc(OCc2ccccc2)c(OC)c1`, the IC50 is reported as over 100 µM. `CCCCn1c(NC(C)=O)c(C#N)c2nc3ccccc3nc21` showed an IC50 of over 100 µM. `COC(=O)C1=C(C(=O)OC)C2(C(Cc3ccc(OC(F)(F)F)cc3)Nc3ccccc3)C=CC1O2` (stereo not drawn) showed an IC50 of over 100 µM. In the case of `COC(=O)C1=C(C(=O)OC)C2([C@@H](Cc3ccc(C)cc3)Nc3ccccc3)C=CC1O2` (stereo partly drawn), the IC50 is reported as over 100 µM. Work on `CCC[C@@H](Nc1ccccc1)C12C=CC(O1)C(C(=O)OC)=C2C(=O)OC` (stereo partly drawn) yielded an IC50 of over 100 µM. For `C=C[C@H](Nc1ccccc1)C12C=CC(O1)C(C(=O)OC)=C2C(=O)OC` (stereo partly drawn), the IC50 was over 100 µM. `CCCCn1c(NC(=O)c2cccc(Cl)c2)c(C#N)c2nc3ccccc3nc21` showed an IC50 of over 100 µM. `CCCCn1c(NC(=O)c2ccco2)c(C#N)c2nc3ccccc3nc21` showed an IC50 of over 100 µM. `CCCC1=NN(c2ccc(C(=O)O)cc2)C(=O)/C1=C/c1ccc(O)cc1` showed an IC50 of over 100 µM. Work on `CCCCn1c(N)c(C#N)c2nc3ccccc3nc21` yielded an IC50 of over 100 µM. In the case of `N#Cc1c(NC(=O)c2ccccc2Cl)n(Cc2ccccc2)c2nc3ccccc3nc12`, the IC50 is reported as over 100 µM. For `C=C[C@@H](Nc1ccccc1)C12C=CC(O1)C(C(=O)OC)=C2C(=O)OC` (stereo partly drawn), the IC50 was over 100 µM.
